TbREL1 inh: TbREL1 inhibition, primary screen; TbREL1 RNA ligation, FRET fluorescence; inhibition, % at 9.66 µM; hit rate 0.49% among 89,000;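 active = inhibition above the mean inhibition across all screened compounds plus 3 SD, cut at about 11% in these data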;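 also: 0% = plate median of test wells and 100% = NSC42067 control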
Target sequence (P86926 whole entry, looked up): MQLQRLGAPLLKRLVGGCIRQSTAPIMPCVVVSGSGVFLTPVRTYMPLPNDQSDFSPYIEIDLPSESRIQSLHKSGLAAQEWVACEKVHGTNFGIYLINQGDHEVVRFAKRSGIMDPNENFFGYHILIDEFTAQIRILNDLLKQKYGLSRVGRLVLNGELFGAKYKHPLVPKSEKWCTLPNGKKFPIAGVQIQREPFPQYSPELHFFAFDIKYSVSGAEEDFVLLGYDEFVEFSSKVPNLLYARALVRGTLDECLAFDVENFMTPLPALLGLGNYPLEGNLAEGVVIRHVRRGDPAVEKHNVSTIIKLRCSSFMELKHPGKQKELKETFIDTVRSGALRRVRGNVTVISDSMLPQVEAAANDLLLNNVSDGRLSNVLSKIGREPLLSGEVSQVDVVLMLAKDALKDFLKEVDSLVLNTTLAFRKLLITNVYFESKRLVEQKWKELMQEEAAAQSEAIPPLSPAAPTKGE
TbREL1 confirm: TbREL1 inhibition, confirmation | TbREL1 RNA ligation, FRET fluorescence | shares compounds with TbREL1 inh | inhibition, % at 9.66 µM | hit rate 37% among 390;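 active = mean inhibition across replicates above a set limit taken from the earlier primary screen, cut at about 11% in these data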;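 also: 0% = REL1 with substrate and DMSO and 100% = REL1 plus control inhibitor NSC42067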
* marks the source's active call; other numbers are inactive results. Many of the other results were omitted from the sample, so hits are more common in it than they were.

SMILES	TbREL1 inh	others
CCC(C)N(C(=O)CNc1nnnn1-c1ccccc1)C(C)CC (stereo unspecified)	0.2
Cc1nc2c(C(=O)N3CCCC3)cnn2c(C)c1Cc1c(F)cccc1Cl	7.0
O=S(=O)(c1cc(Cl)cc(Cl)c1)N1CCN(c2nc(-c3cccs3)nc3ccccc23)CC1	11.9*	TbREL1 confirm=6.0
Cc1cc(C)cc(NC(=O)NC2CCN(S(=O)(=O)c3ccc(F)cc3)CC2)c1	3.6
CN(C(=O)c1ccccc1C(=O)OCC(=O)NCc1cccs1)C1CCCCC1	-2.5
CCn1c(COc2ccc(C)cc2)nnc1SCC(=O)Nc1ccccc1-c1ccccc1	-0.5
O=C(Cn1nc(-c2ccccc2)ccc1=O)NCCc1ccc(F)cc1	-0.6
C=CCN1C(=O)[C@H](CC(=O)NCCc2ccccc2OC)[C@@]2(C(=O)OCC)CCCC=C12	-2.9
COc1ccc2c(c1)N=C(c1[nH]c3ccccc3c1CCN1C(=O)c3ccccc3C1=O)[C@]2(O)CCN1C(=O)c2ccccc2C1=O	2.0
S=C(Nc1cccc(Cl)c1)N(CCCN1CCCC1)Cc1cccn1Cc1ccc(Cl)cc1	11.4*	TbREL1 confirm=1.1
COc1cccc2cc(C(=O)N3CCN(c4ccccc4F)CC3)c(=O)oc12	6.0
O=C(N/C(=N\O)c1ccccc1)Nc1ccc(Cl)cc1	1.3
Oc1c(Cl)cc(CN2CCOCC2)c2cccnc12	2.2
Clc1ccc(OCCNCCc2ccccc2)cc1	3.5
CCOc1ccc(/C=C2\NCCc3cc(OCC)c(OCC)cc32)cc1OCC	7.9
O=C(NCc1ccco1)C1CCCN(S(=O)(=O)c2ccccc2[N+](=O)[O-])C1 (stereo unspecified)	-0.8
COC(=O)[C@]12C[C@H](CC(=O)N3CCC(c4ccccc4)CC3)C(=O)N(Cc3ccccc3)C1=C[C@H](COCc1ccccc1)O[C@@H]2C	-3.0
CC(C)C[C@H]1CN=C(Nc2ccccc2)N1CCC1CCCC1	10.6
CSc1nc(-c2ccccc2)nn1S(=O)(=O)c1ccc(Cl)cc1	11.3*	TbREL1 confirm=3.2
O=C(c1ccc2c3c(cccc13)CC2)C1CCCN(Cc2ccncc2)C1 (stereo unspecified)	5.9
OC(COC(c1ccc(Cl)cc1)c1ccc(Cl)cc1)CN1CCCC1 (stereo unspecified)	4.8
CC1CCN(C2CCN(S(=O)(=O)c3ccc(C(F)(F)F)cc3)CC2)CC1	24.4*	TbREL1 confirm=0.5
COC(=O)C1=C(C)N(Cc2ccc(Br)cc2)C(=S)NC1c1ccc(F)cc1 (stereo unspecified)	2.3
O=S(=O)(c1ccc(Br)cc1)N1CCN=C1SCc1cccc(F)c1	11.1*	TbREL1 confirm=3.5
O=C1CC(=O)N(Cc2cccs2)C(=O)N1	3.6
SMILES	TbREL1 inh	others
O=C(CCN1CCCCCC1)Nc1cccc(Cl)c1	1.6
CCOc1ccc(-c2csc(N3CCC(C(N)=O)CC3)n2)cc1	2.5
C[C@H]1[C@@H](OC(=O)NCc2cccc(Cl)c2)CC[C@@]23CCCN2C(=O)CCC[C@@H]13	1.5
O=C(NCCCc1ccccc1)C1CCN(c2nc(-c3ccc(Br)cc3)cs2)CC1	9.8
O=S(=O)(c1ccccc1F)n1c(CN2CCOCC2)nc2ccccc21	-2.1
CCC(C)NC(=O)CSc1nnc(-c2cc(OC)c(OC)c(OC)c2)o1 (stereo unspecified)	-0.8
O=C(CSc1nnc(-c2ccccn2)n1-c1ccccc1)c1ccc2c(c1)OCO2	4.8
CCOC(=O)c1ccc(NC2c3ncccc3C(=O)N2Cc2ccc(F)cc2)cc1 (stereo unspecified)	4.8
COC(=O)C1=C(C)N(Cc2ccc(F)cc2)C(=S)NC1c1cccc(OC)c1 (stereo unspecified)	-6.3
O=C(Nc1nc2ncccn2c1-c1ccc(C(F)(F)F)cc1)c1ccc(F)cc1	-0.9
CCN(CC)S(=O)(=O)c1ccc(C(C)NCC(=O)Nc2ccccc2C(=O)NC2CC2)cc1 (stereo unspecified)	1.5
O=c1[nH]c2ccc(NC(=S)Nc3ccc(F)cc3)cc2[nH]1	1.8
O=C(CN1C(=O)c2ccccc2C1=O)Nc1cccc2cccnc12	-3.8
COc1ccc(-c2noc(CNC(=O)c3ccoc3C)n2)cc1	14.8*	TbREL1 confirm=1.8
CN(C)S(=O)(=O)c1cccc(C(=O)N/N=C\c2ccc(-c3ccccn3)cc2)c1	2.3
COc1ccc(OC)c(-c2cc(C(=O)N3CCOCC3)no2)c1	100.1*	TbREL1 confirm=1.1
CSc1ccccc1NC(=O)CN(C)CC(=O)Nc1ccccc1F	11.5*	TbREL1 confirm=3.4
CC(=O)NC1CCCCN(C)C1=O (stereo unspecified)	2.5
O=C(c1cc(-c2ccc(F)cc2)no1)N1CCN(Cc2ccc3c(c2)OCO3)CC1	-3.4

Screens from PubChem.
